Shiga toxin inh – inhibitors of Shiga toxin in Vero cells | inhibition, % at 38.7 µM | Vero cells, Shiga toxin protein synthesis inhibition reporter | 9.2% of 290,000 active | AID 2315; in the data active = inhibition mostly above about 28%, no sharp cut-off; inactive = mostly below about 43%; note: 0% is about no effect
Tb PYK inh – inhibitors of Trypanosoma brucei pyruvate kinase; Q57TT1; TbPYK enzyme, Kinase-Glo Plus ATP luminescence, 45 min; Potency, µM (series often up to 76.8 µM), without a hit: at the top dose activity, negative = inhibition, most hits filed as inhibitors; 0.12% of 410,000 active; AID 624173; note: potency is the fitted concentration of half-maximal effect; % is set by controls: 0 for no effect and ±100 for the full control effect; nearly all actives have a fitted effect of over 50% in size
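Screened from lowest to highest concentration, compounds were pinned into TbPYK/substrate mixtures, and ADP (130 uM final) was added. Plates sat at room temperature for 45 min prior to Kinase-Glo Plus detection by luminescence.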
Cycloheximide cs – counter-screen hit for Shiga toxin inhibitors, cycloheximide. cell reporter, cycloheximide protein synthesis inhibition counterscreen. max response, %. 12% of 300,000 active. AID 2314; in the data active = max response mostly above about 13%, no sharp cut-off; inactive = mostly below about 14%; note: read at 38.3 µM for the half of the compounds with a filed dose; 0% is about no effect
RE007 growth inh – less growth of the S. pombe RE007 Vpr strain. S. pombe RE007 Vpr strain, BacTiter-Glo ATP luminescence, 24 h. Potency, µM (doses to about 92.2 µM), without a hit: top-dose activity change, negative = less growth, most hits filed as inhibitors. 0.21% of 360,000 active. AID 651644; active = well fitted falling curve with a large enough effect; inconclusive = small, poorly fitted or top-dose-only effect; inactive = no such curve, though single readings can be large or run the other way; note: potency is the fitted concentration of half-maximal effect; % is set by controls: 0 for no effect and ±100 for the full control effect; nearly all actives have a fitted effect of over 50% in size
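Fission yeast RE007 carrying one integrated HIV-1 vpr copy, seeded at OD 0.01 in PMG+AL medium with 23 nL pinned compound. Grown 24 h at 30 degrees; viability read by BacTiter-Glo luminescence after 5 min.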
FBPA Giardia inh – inhibitors of Giardia lamblia fructose-1,6-bisphosphate aldolase; 0.71% of 290,000 active; AID 2451; A8B2U2; purified Giardia FBPA; Potency, µM (doses to about 59.6 µM), for the others: top-dose activity, negative = inhibition, most hits filed as inhibitors; note: potency is the fitted concentration of half-maximal effect; % is set by controls: 0 for no effect and ±100 for the full control effect; nearly all actives have a fitted effect of over 55% in size
Target sequence (A8B2U2 whole entry, looked up): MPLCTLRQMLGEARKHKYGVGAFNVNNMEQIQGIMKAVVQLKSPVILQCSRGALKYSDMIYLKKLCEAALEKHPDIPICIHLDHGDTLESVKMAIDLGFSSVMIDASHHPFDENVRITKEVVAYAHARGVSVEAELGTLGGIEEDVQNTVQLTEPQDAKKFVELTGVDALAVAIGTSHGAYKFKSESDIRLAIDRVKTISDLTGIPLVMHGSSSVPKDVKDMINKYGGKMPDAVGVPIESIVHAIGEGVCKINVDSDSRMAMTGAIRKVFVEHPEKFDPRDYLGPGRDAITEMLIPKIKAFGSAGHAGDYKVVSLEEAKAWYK
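40 nM FBPA preincubated 10 min at RT with compound (up to 57.5 uM final), then substrate plus GAPDH/TPI/NAD/arsenate coupling and diaphorase/resazurin added. Fluorescence read after 20 min at RT, 525/598 nm.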
LmPK inh – LmPK (Leishmania mexicana) enzyme inhibition | Q27686 | purified LmPK, Kinase-Glo ATP luminescence, 1 h | Potency, µM (titrated, usually from 57.5 µM), for inactives: at the top dose activity change, negative = inhibition, actives largely listed as inhibitors | 0.37% of 290,000 active | AID 1721; note: potency is the fitted concentration of half-maximal effect; % is set by controls: 0 for no effect and ±100 for the full control effect
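Purified LmPK (0.1 nM) with 0.5 mM PEP and 0.1 mM ADP in imidazole buffer pH 7.2 with MgCl2/KCl, 1 h at room temperature. ATP formed was read by luciferase luminescence and normalized to no-enzyme and uninhibited controls.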
* hit, by the source's call; ? = inconclusive; . = no result shown; + = active, no number; [ ] = remark or other dose. The full list was thinned out, with hits kept by preference. Unless noted, calls come from the whole dose curve; as a rule, active = well fitted curve in the direction sought with a large enough effect; inconclusive = small, poorly fitted or top-dose-only effect, or another doubt; inactive = no such curve, though single readings can be large; an effect the other way counts as inactive or inconclusive.

SMILES	Shiga toxin inh	Tb PYK inh	Cycloheximide cs	RE007 growth inh	FBPA Giardia inh	LmPK inh
O=C(c1ccco1)c1cn(Cc2ccccc2Cl)c2ccccc12	71	-6%	42*	5%	1%	5%
Oc1cccc(/C=N/Nc2nn3cnnc3c3ccccc23)c1	24	2%	-2	-9%	-7%	14µM*
COc1ccc(C(=O)CSc2ccc(-c3ccccc3)nn2)cc1	23	-3%	7	-15%	-8%	7%
O=C(NCc1ccco1)C1CCN(c2nc3ccccc3n2Cc2ccccc2F)CC1	2	1%	22*	14%	-2%	2%
CCOC(=O)c1cnc(SC)nc1N	-3	5%	17*	-25%	-1%	-10%
N#C/C(=C\Nc1ccc2c(c1)OCCO2)C(=O)NCc1ccco1	32*	-4%	20	-10%	-1%	1%
COC(=O)N1C(c2ccccc2)=Cc2ccccc2C1C1(C(=O)OC)CCCC1=O (stereo not given)	.	.	.	.	2%	-5%[11.5 µM]
CCc1ccc(CN(Cc2ccco2)C(=O)COc2ccccc2Cl)cc1	.	2%	.	.	.	.
N#C/C(=C(/O)c1ccc(F)cc1)c1nc2ccccc2s1	20	0%	20*	-4%	-24%	-2%
C/C(N)=C(/C#N)C(=O)COc1ccc(Cl)cc1Cl	47	-6%	48*	-25%	8%	0%
CCCn1ccc2c(OCC(=O)Nc3ccc(C(F)(F)F)cc3)cccc2c1=O	.	-3%	.	.	.	.
C/C=C/c1ccc(OCCN2C(=O)NC(C)(C)C2=O)c(OC)c1	12	2%	4	-1%	-28%	6%
NC(=O)C1CC2(NC(=O)NC2=O)c2cc(F)ccc2O1 (stereo not given)	.	1%	.	.	.	.
N/C(=N\OC(=O)CC1CCCCC1)c1cccc([N+](=O)[O-])c1	83*	1%	35*	-16%	-2%	2%
O=C1C2C3c4ccccc4C(c4ccccc43)C2C(=O)N1Cc1ccco1 (stereo not given)	-4	-8%	-3	12%	-2%	2%
CC(C)c1ccc(N(CC(=O)NCCSC(C)(C)C)S(C)(=O)=O)cc1	24	.	31*	-5%[3.69 µM]	3%	7%
CCOC(=O)c1cnc2cc(-c3ccc(Br)cc3)nn2c1C	85	9%	22*	-2%	10%	6%
Clc1ccc2[nH]c3c(c2c1)CCc1cn[nH]c1-3	70*	-5%	29*	35µM*	0%	2%
Cc1cc(C(=O)NC2CCCc3c2cnn3-c2cccc(C)c2C)no1 (stereo not given)	46*	-2%	27*	10%	3%	-1%
Cn1c(=O)c(-c2cccc(F)c2)nc2cncnc21	.	.	.	.	6%	.
O=C(c1ccccc1)c1cc(-c2ccccc2)on1	-6	-18%	19*	?	-5%	?
COC(=O)c1ccc(/C=N\N2CCN(Cc3ccc(C)cc3)CC2)cc1	-12	5%	-6	-11%	9%	5%
COc1ccc(CCNC(=O)CSc2ccc3ccccc3c2)cc1OC	1	0%	1	1%	-7%	4%
CN1CCC(N(C)C(=S)Nc2ccc(SC(F)F)cc2)CC1	+	1%	24*	-23%	6%	-4%
Cc1ccc(Cn2ccnc2SCC(=O)Nc2nc3ccccc3s2)cc1	.	3%	.	.	.	.
SMILES	Shiga toxin inh	Tb PYK inh	Cycloheximide cs	RE007 growth inh	FBPA Giardia inh	LmPK inh
COc1cc(/C=N/NC(=O)c2ccc(-n3cccc3)cc2)ccc1O	2	-8%	-2	11%	-2%	-3%
COc1ccc(NC(=O)C2Cc3cccc(OC)c3O/C2=N\O)cc1 (stereo not given)	2	0%	-2	1%	11%	2%
CC(C)(C)c1cc(=O)n(-c2ccccc2)[nH]1	28	4%	18	-29%	0.63µM*	-1%
CCNC(=O)C/C(C)=N/NC(=O)C12CC3CC(CC(C3)C1)C2	41	-5%	20*	-8%	-3%	1%
O=C1Cc2ccccc2C(=O)N1c1ccccc1	-1	0%	-5	4%	-20%	1%
CN(C)/C=C1/Oc2c(ccc3ccccc23)C1=O	26	1%	18	13%	3%	1%
Nc1nc(-c2ccc(Br)cc2)cs1	88*	-7%	20*	-18%	9%	-3%
CCNC(=S)N/N=C/c1cn(Cc2ccccc2F)c2ccccc12	24	-1%	17*	16%	4%	7%
O=C(Cc1ccccc1[N+](=O)[O-])NCc1ccccc1Cl	95*	1%	55*	-14%	.	-2%
CCc1ccc2[nH]c(=O)c(CN(Cc3ccccc3OC)Cc3nnnn3Cc3ccco3)cc2c1	8	-8%	8	0%	-2%	5%
O=C(OCc1ccccn1)c1ccc(COc2ccccc2Cl)o1	34	1%	30*	-13%	.	-2%
COc1ccc(NS(=O)(=O)c2cccc(C(=O)N3CCOCC3)c2)cc1	.	0%	.	-3%	.	.
COc1cccc(CNC(=O)C(C)n2c(=O)cc(-c3ccccc3)c3c(C)nn(C)c32)c1 (stereo not given)	.	-6%	.	.	.	.
Cc1nn(-c2ccc3ccccc3c2)c(=O)c2ccccc12	115*	-6%	51*	-17%	-3%	-1%
O=C(O)c1c(NC(=O)c2cccc3ccccc23)sc2c1CCC2	16	3%	-2	-10%	-3%	0%
Cc1ccc(NC(=O)c2ccc3nc(Cc4ccccc4)oc3c2)cc1F	.	5%	.	.	.	.
O=C(NCC(O)COc1ccc([N+](=O)[O-])cc1)Nc1ccccc1 (stereo not given)	34*	-3%	30*	6%	1%	8%
NC(=O)c1c(NC(=O)c2ccccc2Cl)sc2c1CCC2	51*	7%	38*	18%	10%	0%
c1ccc(CN2CCc3nc4ccccc4cc3C2)cc1	59*	5%	26*	-12%	-1%	-3%
CCCc1cc(C(=O)Nc2cc(C)on2)no1	61	4%	13*	1%	0%	8%
O=C(Nc1cccc(NC(=O)C2CCCO2)c1)C1CCCO1 (stereo not given)	-4	1%	-4	6%	.	-4%
COCCN1CN=C(Nc2nc3ccccc3o2)NC1	35	-1%	27*	8%	.	0%
CN(C)S(=O)(=O)N1CCc2ccc(NC(=O)c3ccccc3Cl)cc2C1	14	2%	11*	13%	1%	-1%
C=CCc1ccccc1OCCn1nnc2ccccc21	.	-2%	8	-19%	1%	6%
COc1ccccc1C(=O)Nc1ccc(Oc2ncnc3sc(-c4ccccc4)cc23)cc1	1	-3%	-6	-8%	-8%	-5%
CCn1nnc2cc(C(=O)Nc3ccc(Cl)cc3C)ccc21	.	1%	.	.	.	.
Cc1cc2occ(CC(=O)N(C)CC(=O)Nc3c(C)cccc3C)c2cc1C	.	-5%	.	-12%	.	.

Compound activity deposited in PubChem BioAssay by National Center for Advancing Translational Sciences (NCATS).
